IL-1B inflam inh – inflammasome signaling inhibition, IL-1 beta readout. THP-1 LPS/ATP IL-1B secretion, AlphaLISA, 16 h; stronger effect = lower value. activity change, % at 57.5 µM. actives 4.7% (n = 360,000). AID 743279; in the data active means activity change below about -50%; inconclusive means mostly about -30% to -49%
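THP-1 cells pretreated 1 hr with compounds (up to 57.5 uM final), then stimulated with LPS (250 ng/mL final) plus ATP (1.25 mM final); secreted IL-1B measured by AlphaLISA after 16 hr, decreased signal indicating inhibition.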
HT1080NT lethal – kills 2HG-producing HT-1080-NT fibrosarcoma cells; HT-1080-NT fibrosarcoma viability, CellTiter-Glo ATP luminescence, 48 h; Potency, µM (top dose mostly 46.1 µM), for inactives: top-dose activity, negative = less viability, hits mostly cytotoxic; actives 1.6% (n = 360,000);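 further: NT is the 2HG producing partner of a matched IDH1 knockdown line; potency means the concentration at half of the fitted maximal effect; 0% = DMSO-treated cells and -100% = media-only wells without cells; nearly all actives have a fitted effect of over 55% in size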
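Luminescent CellTiter-Glo readout after 48 hours of compound exposure at 37 degrees C defined viability of HT-1080-NT cells. Activity was normalized to DMSO wells and cell-free media wells; concentration-response curves were fitted and assigned curve classes.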
DT40 TDP1 CPT – growth inhibition of DT40 Tdp1-/-;hTDP1 cells with camptothecin (screen for TDP1 inhibitors); chicken DT40 Tdp1-/-;hTDP1 cells + 20 nM CPT, ATP luminescence, 48 h; Potency, µM (top dose mostly 46.2 µM), for the others: at the top dose activity change, negative = growth inhibition, most hits filed as inhibitors; actives 12% (n = 420,000); AID 686979; further: potency means the concentration at half of the fitted maximal effect; nearly all actives have a fitted effect of over 55% in size
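Chicken DT40 Tdp1-/- cells stably complemented with human TDP1 were seeded at 400 cells/well in medium containing 20 nM camptothecin, exposed to pin-transferred compounds, and grown at 37 °C for at least 48 hr. Viability was read as ATP luminescence.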
TDP1 cell noCPT – qHTS for Inhibitors of human tyrosyl-DNA phosphodiesterase 1 (TDP1): qHTS in cells in absence of CPT. actives 15% (n = 420,000). DT40 Tdp1-/- hTDP1 cells, no CPT, ATP luminescence, 48 h. Potency, µM (doses to about 46.2 µM), without a hit: at the highest dose activity change, negative = growth inhibition, usual class: inhibitors; further: potency means the concentration at half of the fitted maximal effect; nearly all actives have a fitted effect of over 55% in size
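Compound effects on proliferation are scored in DT40 Tdp1-/-;hTDP1 cells in the absence of CPT. ATP levels (CellTiter-Glo luminescence) are recorded after a ≥48 hr, 37 °C incubation.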
HT1080 IDH1KD tx – HT-1080 IDH1 knockdown cell toxicity (counter line); AID 686971; HT-1080 IDH1 knockdown viability, ATP luminescence, 48 h; actives 2% (n = 360,000); Potency, µM (doses to about 46.1 µM), for inactives: at the top dose activity, negative = toxicity, most hits filed as cytotoxic;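 further: potency means the concentration at half of the fitted maximal effect; 0% = DMSO wells and -100% = cell-free medium wells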
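Knockdown cells (IDH1KD HT-1080) received compounds 2 h after plating at 750 cells/well and were kept 48 h at 37 °C in 5% FBS RPMI. A CellTiter-Glo luminescence read gave % activity for curve fitting.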
An asterisk follows results filed as active; ? = inconclusive; . = no result given; ! = not confirmed by another sample; [ ] = dose if it differs, or a comment. Only some compounds are listed: those with a hit (about 19% of all), similar ones and a draw of the others. Unless noted, the call rests on the fitted dose curve; in most records, active means well fitted curve in the direction sought with a large enough effect; inconclusive means small, poorly fitted or top-dose-only effect, or another doubt; inactive means no such curve, though single readings can be large; an effect the other way counts as inactive or inconclusive. Unless noted, on the % scale 0 is the no-effect control and ±100 the full control effect.

SMILES	IL-1B inflam inh	HT1080NT lethal	DT40 TDP1 CPT	TDP1 cell noCPT	HT1080 IDH1KD tx
COc1ccc(NCC(O)Cn2c(C)c(C)c3ccccc32)cc1 (configuration not stated)	-173*	-13%	?	?	?
CC(=O)N1CCC(N(Cc2ccco2)C(=O)Nc2ccc(Br)cc2F)CC1	.	.	-12%	-24%	.
CCCCOC(=O)c1cc2c(cn1)[nH]c1ccccc12	.	.	21µM*!	18µM*	.
CCCC1(CC)C(=O)NC(=O)N=C1N (configuration not stated)	-7	2%	-3%	-20%	8%
COc1cc(/C=C2\SC(=S)N(NC(=O)c3ccc(O)cc3)C2=O)ccc1O	-2	-10%	-3%	-13%	-5%
O=C(Nc1ccc(NC(=O)c2ccco2)c(Cl)c1)c1ccccc1	?	2%	?	23µM*	14%
COc1cc2[nH]c(=S)nc(NCc3ccccn3)c2cc1OC	0	-9%	18%	-4%	13%
CCOC(=O)C1=C(C)NC(C)=C(C(=O)OCC)C1C(=O)OCC(=O)NC1CCCCC1	?	2%	26µM*	23µM*	-15%
COc1ccc(C)cc1NC(=O)C1CCCN(S(=O)(=O)c2ccc3c(c2)CCCN3C(C)=O)C1 (configuration not stated)	0	0%	?	?	-1%
COc1cccc(/C=N/NC(=O)Cn2nc([N+](=O)[O-])cc2C)c1	2	6%	16%	-19%	1%
COc1ccc(/C=C2\SC(=O)N(CC(=O)NC3C=CS(=O)(=O)C3)C2=O)cc1 (configuration not stated)	-3	-1%	?	?	-1%
CCCCc1ccc(C2C3=C(CC(C)(C)CC3=O)NC3=C2C(=O)c2ccccc23)cc1 (configuration not stated)	?	-6%	?	?	-19%
Cn1c(/C=N/NC(=O)c2ccccc2Br)nc2ccccc21	-9	?	?	18µM*	?
COc1ccc(OC)c(S(=O)(=O)N2CC=C(c3c(C)n(CC(=O)N4CCCC4)c4ccccc34)CC2)c1	.	.	16µM*	18µM*	.
Cc1ccc(S(=O)(=O)N2[C@H](CC(=O)OCc3ccccc3)OC[C@@H]2C(C)C)cc1	-22	-21%	21µM*	23µM*	-16%
Cc1ccc(NC(=O)C2CCN(S(=O)(=O)c3c(C)n[nH]c3C)CC2)c(C)c1	-1	10%	-18%	-25%	12%
COC(=O)c1c(NC(=O)CN2C(=O)NC3(CCc4ccccc4C3)C2=O)sc2c1CCCCC2 (configuration not stated)	24	-20%	21µM*	26µM*	-14%
CCC(CC)NC(=O)COC(=O)CCC(=O)c1ccc(Cl)cc1	20	12%	9%	-8%	9%
O=C(Cc1sc(Nc2ccccc2)nc1-c1ccccc1)NCc1ccccc1	-68*	?	16µM*	?	?
COCCn1c(=O)c(-c2cccs2)nc2cnc(OC)nc21	.	.	-7%	14%	.
CCOCC(=O)Nc1nnc(COc2ccc(Cl)cc2)s1	-15	-6%	16µM*	23µM*	-14%
CC(=O)N1CCc2cc(S(=O)(=O)NC(C(=O)N3CCN(c4ccccc4F)CC3)C(C)C)ccc21 (configuration not stated)	20	9%	-2%	-4%	3%
Cc1nc2nc(CNC(=O)c3cccc(F)c3)nn2c(C)c1CCC(=O)Nc1ccc(F)cc1	.	.	2%	-9%	.
COc1ccc(OCCCn2cc(/C=C3/C(=N)N4C=C(C)SC4=NC3=O)c3ccccc32)cc1	19	5%	?	7.3µM*	4%
COc1cccc(-n2ccnc2SCC(=O)Nc2nc3ccc(C)cc3s2)c1	.	.	-8%	-18%	.
C[C@@H]1CN([C@H](C)CO)C(=O)CCCn2cc(nn2)CO[C@H]1CN(C)C(=O)Nc1cccc2ccccc12	38	-11%	-9%	-20%	1%
